The nature of assay [1]: Confirmation and Secondary Assay for Modulators of Hemoglobin Beta Chain Splicing at IVS2 654 locus (AID 910).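 Further: HeLa cells stably carrying EGFP split by mutant beta-globin IVS2-654 intron; per-well total GFP intensity by laser scanning cytometry after 2-day treatment; % of control where 0% means no effect.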 The essentials: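 Readout: per-well total peak green fluorescence (488 nm ex, 500–520 nm em) from objects 5–250 µm, reflecting correct splicing of an EGFP-654 reporter. Compounds were applied for 2 days at 37 °C to overnight-plated HeLa EGFP-654 cells; controls were DMSO and 500 nM IVS2-654 PNA.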

Assay [2] can be described thus: Confirmation and Secondary Assay for Modulators of Hemoglobin Beta Chain Splicing at IVS2 705 locus (AID 930).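 Further: HeLa cells stably expressing the EGFP-705 splicing reporter; GFP fluorescence per well restored by corrected splicing of the IVS2-705 intron in EGFP; % of control where 0% means no effect.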 The essentials: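 First, HeLa EGFP-705 cells are seeded at 500/well in Optimem with 2% FCS and left overnight. Next, compound or DMSO is added for 2 days. Finally wells are laser-scanned and total peak GFP intensity scored.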
Assay [3] can be described thus: qHTS Assay for Lipid Storage Modulators (AID 1519; calls by dose curve; further: potency means the concentration at half of the fitted maximal effect; on activity change, negative = inhibition: on the % scale 0 is the no-effect control and ±100 the full control effect). To be noted: Drosophila S3 cells, BODIPY lipid droplet/cell ratio, laser cytometry, cells loaded with oleic acid. The method in brief: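 Cells seeded at 5,000 per well were treated with compounds over a concentration series and loaded with oleic acid (400 uM, as added). Lipid droplet fluorescence (488 nm excitation, 500-530 nm channel) was read by laser-scanning cytometry and normalized to 20 uM Triacsin C.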
For orientation: In qHTS, concentration-response curves come from the screen itself.

The target of assay [4] is Rap guanine nucleotide exchange factor 3 (Homo sapiens) (UniProt O95398). The experiment in a line: Confirmatory qHTS for antagonist of cAMP-regulated guanine nucleotide exchange factor 3 (EPAC1) (AID 1645880). Further: potency means the concentration at half of the fitted maximal effect; nearly all actives have a fitted effect of over 55% in size. The method in brief: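 Released BODIPY-GDP fluoresces less than Rap1-bound BODIPY-GDP; the signal is followed at 480/540 nm at 5-min intervals over 30 min, after 5 min at room temperature. Reactions contain 100 nM EPAC1, 250 nM RAP1B-BODIPY-GDP and 50 uM GDP; results are normalized to ATA and DMSO.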
Sequence of Rap guanine nucleotide exchange factor 3 (Homo sapiens) (O95398 whole entry, looked up): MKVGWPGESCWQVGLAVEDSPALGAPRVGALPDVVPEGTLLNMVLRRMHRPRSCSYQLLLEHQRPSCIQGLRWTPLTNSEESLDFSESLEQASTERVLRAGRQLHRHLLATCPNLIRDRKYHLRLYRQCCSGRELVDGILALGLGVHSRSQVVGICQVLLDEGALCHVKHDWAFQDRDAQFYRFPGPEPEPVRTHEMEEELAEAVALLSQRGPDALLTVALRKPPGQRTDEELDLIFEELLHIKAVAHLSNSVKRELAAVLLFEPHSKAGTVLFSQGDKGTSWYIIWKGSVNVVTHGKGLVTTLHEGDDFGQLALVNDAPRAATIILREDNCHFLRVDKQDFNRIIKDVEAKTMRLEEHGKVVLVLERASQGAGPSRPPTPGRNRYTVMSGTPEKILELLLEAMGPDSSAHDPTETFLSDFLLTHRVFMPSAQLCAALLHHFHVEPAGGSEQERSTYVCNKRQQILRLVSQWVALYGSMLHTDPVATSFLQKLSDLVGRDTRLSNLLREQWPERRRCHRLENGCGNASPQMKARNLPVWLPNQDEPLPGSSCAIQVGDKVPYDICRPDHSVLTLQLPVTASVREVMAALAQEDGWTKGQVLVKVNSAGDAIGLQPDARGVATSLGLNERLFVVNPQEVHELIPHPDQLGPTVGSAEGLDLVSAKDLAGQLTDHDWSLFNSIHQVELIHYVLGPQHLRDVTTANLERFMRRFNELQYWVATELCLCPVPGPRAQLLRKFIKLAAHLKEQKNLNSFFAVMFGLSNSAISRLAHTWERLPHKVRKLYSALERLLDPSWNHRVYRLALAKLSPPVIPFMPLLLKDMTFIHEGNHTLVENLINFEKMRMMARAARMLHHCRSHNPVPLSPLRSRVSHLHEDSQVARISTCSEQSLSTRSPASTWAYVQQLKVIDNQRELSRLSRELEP

For assay [5], the target named is Rap guanine nucleotide exchange factor 4 (Homo sapiens) (UniProt Q8WZA2). As to the kind of experiment: Confirmatory qHTS for antagonist of cAMP-regulated guanine nucleotide exchange factor 4 (EPAC2) (AID 1645885). Further: on the % scale 0 is the no-effect control and ±100 the full control effect; nearly all actives have a fitted effect of over 25% in size.
Sequence of Rap guanine nucleotide exchange factor 4 (Homo sapiens) (Q8WZA2 whole entry, looked up): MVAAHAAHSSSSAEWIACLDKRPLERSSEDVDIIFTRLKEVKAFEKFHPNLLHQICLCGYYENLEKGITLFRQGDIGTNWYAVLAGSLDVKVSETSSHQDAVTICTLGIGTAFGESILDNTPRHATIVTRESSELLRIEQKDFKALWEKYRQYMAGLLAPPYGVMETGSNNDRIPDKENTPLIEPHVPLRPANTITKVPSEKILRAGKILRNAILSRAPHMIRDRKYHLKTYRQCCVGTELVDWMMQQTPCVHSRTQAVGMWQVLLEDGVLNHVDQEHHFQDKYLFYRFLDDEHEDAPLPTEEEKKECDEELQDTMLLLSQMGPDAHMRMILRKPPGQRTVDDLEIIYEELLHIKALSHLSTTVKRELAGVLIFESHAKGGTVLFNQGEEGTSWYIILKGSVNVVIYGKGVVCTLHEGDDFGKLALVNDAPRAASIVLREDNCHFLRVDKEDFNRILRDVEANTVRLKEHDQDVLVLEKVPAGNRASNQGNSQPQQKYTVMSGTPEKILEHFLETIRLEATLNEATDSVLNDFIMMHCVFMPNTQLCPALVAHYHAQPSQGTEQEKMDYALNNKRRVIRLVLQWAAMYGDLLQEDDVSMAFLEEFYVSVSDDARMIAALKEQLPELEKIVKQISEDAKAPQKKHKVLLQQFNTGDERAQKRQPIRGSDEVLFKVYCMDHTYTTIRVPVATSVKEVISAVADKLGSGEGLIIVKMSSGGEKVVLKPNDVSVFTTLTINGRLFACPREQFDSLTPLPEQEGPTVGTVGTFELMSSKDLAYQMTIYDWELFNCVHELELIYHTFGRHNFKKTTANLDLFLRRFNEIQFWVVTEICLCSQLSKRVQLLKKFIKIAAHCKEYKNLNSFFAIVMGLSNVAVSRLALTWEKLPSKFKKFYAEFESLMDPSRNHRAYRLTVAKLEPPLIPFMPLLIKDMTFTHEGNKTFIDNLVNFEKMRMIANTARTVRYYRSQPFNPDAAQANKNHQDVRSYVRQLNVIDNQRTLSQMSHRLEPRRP
The target in assay [6] is Cytochrome P450 2D6 (Homo sapiens) (UniProt P10635). As to the kind of experiment: Cytochrome P450 family 2 subfamily D member 6 (CYP2D6) small molecule antagonists: luciferase biochemical (cell-free) qHTS assay (AID 1645840; active means well fitted curve in the direction sought with a large enough effect in the repeat runs; an effect the other way counts as inactive or inconclusive; further: potency means the concentration at half of the fitted maximal effect; nearly all actives have a fitted effect of over 55% in size). The method in brief:
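P450-Glo CYP2D6 system: proluciferin substrate converted by enzyme to luciferin, read by luminescence proportional to activity. Enzyme-substrate mix with compound 10 min at room temperature, then NADPH regeneration 1 h before detection reagent.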

Assay [7] concerns the target Cytochrome P450 2C9 (Homo sapiens) (UniProt P11712). The experiment in a line: Cytochrome P450 family 2 subfamily C member 9 (CYP2C9) small molecule antagonists: luciferase biochemical (cell-free) qHTS assay (AID 1645842; active means well fitted curve in the direction sought with a large enough effect in the repeat runs; an effect the other way counts as inactive or inconclusive; further: potency means the concentration at half of the fitted maximal effect; nearly all actives have a fitted effect of over 55% in size). The essentials:
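P450-Glo CYP2C9 system: proluciferin substrate with enzyme in mix containing 0.4% BSA, 10 min at room temperature, then NADPH regeneration solution added and incubated 1 h at 37C. Detection reagent stopped reaction; luminescence read after 20 min as RLU.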

In assay [8] the target is Glutathione peroxidase 1 (Homo sapiens) (UniProt P07203). The experiment in a line: Primary qHTS Assay for Inhibitors of Recombinant Selenoprotein Glutathione Peroxidase 1 (GPX1) (AID 1845191). Further: on the % scale 0 is the no-effect control and ±100 the full control effect; nearly all actives have a fitted effect of over 65% in size. The essentials: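 NADPH consumption tracked by fluorescence at 340/450 nm between t=0 and t=15 min, room temperature. Final mix: 10 nM GPX1, 100 nM glutathione reductase, 1 mM GSH, 0.5 mM NADPH, 0.5 mM cumene hydroperoxide, 0.01% BSA; 30 min compound–enzyme preincubation.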
Sequence of Glutathione peroxidase 1 (Homo sapiens) (P07203 whole entry, looked up): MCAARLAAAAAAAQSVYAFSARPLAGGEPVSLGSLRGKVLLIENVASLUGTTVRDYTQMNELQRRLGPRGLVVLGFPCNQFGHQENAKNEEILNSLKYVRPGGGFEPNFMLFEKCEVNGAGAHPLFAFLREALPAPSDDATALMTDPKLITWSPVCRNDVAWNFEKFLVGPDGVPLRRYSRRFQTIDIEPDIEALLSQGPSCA

Assay [9] concerns the target Phospholipid hydroperoxide glutathione peroxidase GPX4 (Homo sapiens) (UniProt P36969). As to the kind of experiment: Primary qHTS Assay for Inhibitors of Recombinant Selenoprotein Glutathione Peroxidase 4 (GPX4) (AID 1845192). Further: potency means the concentration at half of the fitted maximal effect; nearly all actives have a fitted effect of over 65% in size. The note with it: outcome: dose series up to 50 µM unless noted. The essentials:
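NADPH consumption followed by fluorescence at 340/450 nm, t=0 and after 15 min at room temperature. Reaction started with cumene hydroperoxide (0.5 mM final) after 30 min compound–GPX4 preincubation; final 200 nM GPX4, 100 nM GR, 1 mM GSH, 0.5 mM NADPH.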

The nature of assay [10]: qHTS profiling of the MIPE4 collection as inhibitors of Plasmodium falciparum (3D7) proliferation (AID 743344; call rule not given here;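 further: scaled between DMSO vehicle wells and 0.29 µM artemisinin as full inhibition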). The note with it: P. falciparum 3D7 in erythrocytes, SYBR Green DNA fluorescence, 72 h; at 28.5 µM (top of the series). The essentials: (§1)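 Parasite DNA was quantified by SYBR Green I fluorescence (ex 485, em 535 nm) after overnight lysis in saponin/Triton buffer at room temperature. Cultures at 0.3% parasitemia and 2.5% hematocrit were first exposed to compound for 72 h at 37 C; signals were normalised to artemisinin (0.29 uM) and vehicle wells.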

Assay [11] can be described thus: qHTS profiling of the MIPE4 collection as inhibitors of Plasmodium falciparum (DD2) proliferation (AID 743345; call rule not given here). The note with it: P. falciparum Dd2 in erythrocytes, SYBR Green DNA, 72 h; at 28.5 µM (top of the series). The method in brief:
as §1

Assay [12] can be described thus: qHTS profiling of the MIPE4 collection as inhibitors of Plasmodium falciparum (DD2) proliferation (Rep 2) (AID 743346; call rule not given here). To be noted: P. falciparum Dd2 in erythrocytes, SYBR Green DNA, 72 h; at 28.5 µM (top of the series). The method in brief: as §1
The nature of assay [13]: qHTS profiling of the MIPE4 collection as inhibitors of Plasmodium falciparum (HB3) proliferation (AID 743347; call rule not given here;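 further: plate controls were DMSO vehicle wells for no effect and artemisinin wells for full effect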). The note with it: P. falciparum HB3 in erythrocytes, SYBR Green DNA, 72 h; at 28.5 µM (top of the series). The method in brief:
as §1

Assay [14] can be described thus: Vero cells viability qHTS for Zika virus inhibitors (AID 1347167). Further: on the % scale 0 is the no-effect control and ±100 the full control effect. The essentials:
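Luminescent ATP readout (CellTiter Glo) after 30 min at 37 degrees C gives viability; cells in DMEM + 4% FBS were treated 24 to 48 hours with compound, following overnight attachment.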

Assay [15] addresses Calcium and integrin-binding protein 1 (Homo sapiens) (UniProt Q99828). As to the kind of experiment: Primary qHTS for Identification of Calcium Integrin Binding Protein 1 (CIB1) Competitor (AID 1508620).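 Further: GST tagged CIB1 binding a fluorescein labelled alphaIIb integrin peptide tracer; top concentration of the series differs between compounds; on the % scale 0 is the no-effect control and ±100 the full control effect.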 The method in brief:
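CIB1-GST (1 uM final) and compound incubated 15 min at room temperature before adding FITC-alphaIIb peptide tracer (100 nM final). Competition for binding read by fluorescence polarization (ex 480, em 540) after another 15 min at room temperature.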

Assay [16] concerns Zika virus NS2B-NS3 protease. The experiment in a line: Primary screen GU AMC qHTS for Zika virus inhibitors (AID 1347154).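 Further: 0% = no-inhibitor control and -100% = no-enzyme control; nearly all actives have a fitted effect of over 70% in size.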 The method in brief:
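Fluorogenic AMC-substrate cleavage by noncovalent NS2B-NS3 protease complex (25 nM, pH 8.0 Tris buffer with Tween 20) followed for 15 minutes at room temperature (~20% conversion). Percent inhibition from ex340/em450 signal change, fitted by 4-parameter Hill equation.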

A short description of assay [17]: Confirmatory screen GU Rhodamine qHTS for Zika virus inhibitors qHTS (AID 1347157).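 Further: plate controls were no-inhibitor wells for no effect and no-enzyme wells for full effect; nearly all actives have a fitted effect of over 70% in size.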 The essentials: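 A qHTS format was used, with compound concentrations ranging up to 114 microM. Each compound was preincubated with 25 nM NS2B-NS3 protease, and the substrate was then added at 1.5 microM. Curves were fitted with a 4-parameter Hill model.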
Assay [18] is described as follows: Confirmatory screen NINDS Rhodamine qHTS for Zika virus inhibitors (AID 1347161).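 Further: purified Zika NS2B-NS3 protease with linked NS2B cofactor domain and Rhodamine110 peptide substrate; plate controls were no-inhibitor control for no effect and no-enzyme control for full effect; nearly all actives have a fitted effect of over 60% in size.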 The essentials: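 Each compound, titrated, sat 15 min with 25 nM linked protease before 1.5 microM Rhodamine110 substrate went in. Fluorescence gain over the next 15 min, in pH 8.0 Tris with Tween 20, gave Hill-fitted curves.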
Assay [19] is described as follows: Tertiary RLuc qRT-PCR qHTS assay for Zika virus inhibitors (AID 1347169). Further: top concentration of the series differs between compounds; on the % scale 0 is the no-effect control and ±100 the full control effect; nearly all actives have a fitted effect of over 55% in size. The method in brief: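 Vero, 1,000 cells/well, o/n 37 C; cpd pinned in DMSO; ZIKV-RLuc Cambodian, MOI 1-2, 48-72 h 37 C; live-cell RLuc substrate, lum read at 1-1.5 h.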
Assay [20] can be described thus: Primary qHTS for small molecule stabilizers of the endoplasmic reticulum resident proteome: Secreted ER Calcium Modulated Protein (SERCaMP) assay (AID 1508630). Further: on the % scale 0 is the no-effect control and ±100 the full control effect. The essentials:
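The SH-SY5Y reporter protocol was run at 3 concentrations up to 38.3 uM (primary) or 11 concentrations (follow-up): 16 h compound, 100 nM thapsigargin for 4 h, then extracellular luciferase luminescence.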

The mark [21] stands for this setting: measured here: cell count channel max response.
The mark [22] stands for this setting: measured here: lipid channel max response.

Here are results for seven compounds from PubChem BioAssay (NCATS).

Records with an inconclusive call do not appear. Active and inactive are the calls of the source. Unless noted, the call rests on the fitted dose curve; in most records, active means well fitted curve in the direction sought with a large enough effect; inconclusive means small, poorly fitted or top-dose-only effect, or another doubt; inactive means no such curve, though single readings can be large; an effect the other way counts as inactive or inconclusive.

Sequence of Cytochrome P450 2C9 (Homo sapiens) (P11712 whole entry, looked up): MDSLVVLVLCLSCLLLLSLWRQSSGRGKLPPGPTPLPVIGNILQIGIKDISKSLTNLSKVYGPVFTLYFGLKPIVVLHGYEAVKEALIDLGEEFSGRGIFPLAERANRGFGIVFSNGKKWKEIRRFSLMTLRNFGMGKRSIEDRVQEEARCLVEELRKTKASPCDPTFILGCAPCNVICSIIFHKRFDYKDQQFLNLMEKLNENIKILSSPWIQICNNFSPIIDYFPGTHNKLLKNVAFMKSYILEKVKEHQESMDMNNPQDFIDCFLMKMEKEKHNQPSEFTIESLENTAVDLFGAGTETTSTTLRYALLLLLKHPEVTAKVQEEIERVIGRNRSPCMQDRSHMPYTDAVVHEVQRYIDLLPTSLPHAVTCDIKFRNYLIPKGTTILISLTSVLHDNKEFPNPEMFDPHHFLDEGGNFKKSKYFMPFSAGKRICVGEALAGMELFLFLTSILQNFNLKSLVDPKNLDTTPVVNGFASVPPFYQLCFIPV
Sequence of Phospholipid hydroperoxide glutathione peroxidase GPX4 (Homo sapiens) (P36969 whole entry, looked up): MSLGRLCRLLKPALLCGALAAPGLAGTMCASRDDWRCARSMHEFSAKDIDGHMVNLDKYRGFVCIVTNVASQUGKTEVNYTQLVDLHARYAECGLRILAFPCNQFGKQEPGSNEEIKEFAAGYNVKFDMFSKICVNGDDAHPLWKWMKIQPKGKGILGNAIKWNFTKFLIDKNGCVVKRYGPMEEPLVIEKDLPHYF
Sequence of Cytochrome P450 2D6 (Homo sapiens) (P10635 whole entry, looked up): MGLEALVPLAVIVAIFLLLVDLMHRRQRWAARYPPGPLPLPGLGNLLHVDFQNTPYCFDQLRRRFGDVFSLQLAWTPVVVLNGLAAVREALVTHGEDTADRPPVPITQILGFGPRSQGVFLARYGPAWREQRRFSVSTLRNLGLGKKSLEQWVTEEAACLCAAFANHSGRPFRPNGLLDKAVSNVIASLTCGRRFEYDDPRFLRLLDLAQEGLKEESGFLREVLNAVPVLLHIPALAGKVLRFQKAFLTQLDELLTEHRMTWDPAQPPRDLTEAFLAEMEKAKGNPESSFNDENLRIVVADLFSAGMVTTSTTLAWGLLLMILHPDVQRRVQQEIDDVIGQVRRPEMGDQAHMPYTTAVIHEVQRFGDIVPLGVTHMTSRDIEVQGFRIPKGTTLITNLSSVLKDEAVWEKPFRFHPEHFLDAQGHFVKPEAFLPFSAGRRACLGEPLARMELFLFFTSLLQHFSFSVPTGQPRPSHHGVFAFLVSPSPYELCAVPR
Sequence of Calcium and integrin-binding protein 1 (Homo sapiens) (Q99828 whole entry, looked up): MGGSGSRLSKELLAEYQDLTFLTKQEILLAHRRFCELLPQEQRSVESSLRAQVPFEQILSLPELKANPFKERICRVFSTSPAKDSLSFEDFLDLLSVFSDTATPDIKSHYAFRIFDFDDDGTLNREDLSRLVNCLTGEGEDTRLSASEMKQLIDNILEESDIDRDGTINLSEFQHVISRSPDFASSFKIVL

As to `CC(C)=CCCC1(C)C=Cc2c(O)c3c(c(CC=C(C)C)c2O1)OC12C(=CCCC1C(C)(C)O[C@@]2(C/C=C(\C)C(=O)O)C(=O)O)C3=O` (some centres not stated), the call in assay [1] and in [2] was inactive. The activity change, negative = inhibition in assay [3] (at 57.5 µM (top of the series)) was 7.82% (inactive). Besides, the figures for the max response in assay [3] (setting [21]) and in assay [3] (setting [22]) were 0.914% and 7.86%, respectively. Moreover, in [4], the Potency is 55.9 µM (active). Further, the Potency result in [5] was “inactive”.

As for `CCOc1nc2cccc(C(=O)OC(C)OC(=O)OC3CCCCC3)c2n1Cc1ccc(-c2ccccc2-c2nn[nH]n2)cc1` (configuration not stated), in assay [2], the compound was classed as inactive. Further, the Potency in assay [3] is 7.94 µM (active); in assay [6] it was 13.5 µM (active); in assay [7], 4.77 µM (active); in [9], 7.94 µM (active). In addition, the max response in [3] (setting [21]) was -28.3%; in [3] (setting [22]) it was -78.8%. Moreover, the Potency entry in assay [8] was “inactive”.

In the case of `O=C(O)c1cc(NCc2cc(O)ccc2O)ccc1O`, in [10], the parasite growth, % of DMSO control worked out at 85.7%. Also, in assay [11], the parasite growth remaining, % of DMSO control (lower = more inhibition) was 96.7%. This compound showed a parasite growth, % of control (lower = inhibition) in assay [12] of 67.1%. In addition, in assay [13], the growth, % of control came out at 68.7%.

In the case of `O=C(O)c1c(Sc2ccccc2)c2cc(Cl)ccc2n1Cc1ccc(Cl)cc1`, in assay [14], the Potency entry was “inactive”.

Take `O=C(OCC#CCSc1nnc(-c2ccc(Cl)cc2)o1)c1ccc(F)cc1`: the result in assay [15] was inactive.

Consider `CO[C@H]1C[C@@H](O[C@@H]2/C(C)=C/C[C@@H]3C[C@@H](C[C@]4(CC[C@H](C)[C@@H](C5CCCCC5)O4)O3)OC(=O)[C@@H]3C=C(C)/C(=N/O)[C@H]4OC/C(=C\C=C\[C@@H]2C)[C@]43O)O[C@@H](C)[C@H]1O`, for which the Potency entry in assay [8] was “inactive”.

For the compound `Cc1cc(=O)c2c(O)c3c(O)cc(O)c4c5c(O)cc(O)c6c(O)c7c(=O)cc(C)c8c1c2c(c34)c(c65)c78`, the Potency result in assay [16], in [17], in assay [18], in [19] and in assay [20] was “inactive” in each case.
